The values that follow come from PubChem BioAssay (NCATS).

Molecules are shown by their SMILES. “And” between values parts separate entries of the source, which are not always exact repeats. Equal entries are not always repeated. Inconclusive results are not listed. Values without a mark were called inactive. The source made the active and inactive calls. Calls follow the shape of the dose curve; as a rule, active = well fitted curve in the direction sought with a large enough effect; inconclusive = small, poorly fitted or top-dose-only effect, or another doubt; inactive = no such curve, though single readings can be large; an effect the other way counts as inactive or inconclusive.

Assay [1] deals with Cytochrome P450 3A7 (Homo sapiens) (UniProt P24462). Description: Cytochrome P450 family 3 subfamily A member 7 (CYP3A7) small molecule antagonists: luciferase biochemical qHTS assay (AID 1963596). Also: % is scaled to controls: 0 for no effect and ±100 for the full control effect; nearly all actives have a fitted effect of over 40% in size. Put shortly:
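Compounds were screened in qHTS format for interference with CYP3A7 turnover of a proluciferin substrate. Reactions ran 1 h at room temperature after NADPH regeneration solution was added, then luciferin product was detected by luminescence.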

Assay [2] can be described thus: Viability qHTS for spleen associated tyrosine kinase inhibitor (SYKi) naive MV4-11 cells (AID 1963823). Also: nearly all actives have a fitted effect of over 40% in size. Also: potency is read from the fitted curve at half-maximal effect. Put shortly: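 CellTiter-Glo luminescence, 10 min room-temperature incubation, gave viability. Cells: naive MV4-11 (500/well), treated 72 hr at 37 C, 5% CO2.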
On the technique in general: Quantitative high-throughput screening tests each substance at several concentrations.

Assay [3] can be described thus: Viability qHTS for spleen associated tyrosine kinase inhibitor (SYKi) drug resistant MV4-11 cells (AID 1963824). Also: nearly all actives have a fitted effect of over 35% in size. Also: potency is read from the fitted curve at half-maximal effect. Put shortly: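 SYK-inhibitor-resistant MV4-11 AML cells were seeded at 500 per well onto compound and cultured 72 hours (37 °C, 5% CO2). CellTiter-Glo was then added, and after 10 min at room temperature, luminescence gave viability.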
Assay [4] can be described thus: Cellular viability qHTS for adrenocortical cancer (ACC) cell line SW-13 (AID 1963989).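 Also: cells grown in serum-free medium with ITS supplement; % is scaled to controls: 0 for no effect and ±100 for the full control effect; nearly all actives have a fitted effect of over 65% in size.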 Particulars: SW-13 ACC cells viability, CellTiter-Glo, 48 h; activity (max response): active compounds read low. Put shortly:
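Viability was read as CellTiter-Glo luminescence after 48 h compound treatment (up to 46 uM final) of SW-13 cells grown serum-free; titration curves were fit with a four-parameter logistic model to give IC50 and efficacy.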

Assay [5] is described as follows: Cellular viability qHTS for adrenocortical cancer (ACC) cell line NCI-H295R (AID 1963990).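 Also: 0% = DMSO only wells and -100% = full killing with cytotoxic reference compound; nearly all actives have a fitted effect of over 60% in size.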 Put shortly:
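CellTiter-Glo ATP luminescence, read 48 h after compound addition, measured viability of NCI-H295R adrenocortical cells grown serum-free with ITS. Final concentrations spanned up to 46 uM. Data normalized to DMSO and doxorubicin, fitted for IC50 and maximal response.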

Cytochrome P450 3A7 (Homo sapiens), sequence (P24462 whole entry, looked up): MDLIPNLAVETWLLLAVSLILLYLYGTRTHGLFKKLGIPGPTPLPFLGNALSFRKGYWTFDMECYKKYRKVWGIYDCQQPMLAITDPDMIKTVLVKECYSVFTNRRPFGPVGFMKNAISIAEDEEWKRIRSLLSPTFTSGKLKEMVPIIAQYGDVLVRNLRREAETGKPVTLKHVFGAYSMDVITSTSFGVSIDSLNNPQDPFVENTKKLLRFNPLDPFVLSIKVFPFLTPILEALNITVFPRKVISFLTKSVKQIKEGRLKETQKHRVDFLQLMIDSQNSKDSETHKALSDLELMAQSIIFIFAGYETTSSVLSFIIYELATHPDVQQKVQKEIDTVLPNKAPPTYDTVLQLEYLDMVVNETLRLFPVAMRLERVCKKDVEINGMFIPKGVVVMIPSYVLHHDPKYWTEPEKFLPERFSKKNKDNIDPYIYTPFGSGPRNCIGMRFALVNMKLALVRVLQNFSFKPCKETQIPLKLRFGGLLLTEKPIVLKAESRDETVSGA

As to `OC[C@H]1O[C@@H](O[C@@H]2[C@@H](CO)O[C@](O)(CO)[C@H]2O)[C@H](O)[C@@H](O)[C@H]1O`, the Potency result in assay [1], in assay [2], in assay [3] and in assay [5] was “inactive” throughout. For the same compound, in assay [4], the activity (max response) is 1.01% and 4.87%.

For the compound `CCCN(CCC)S(=O)(=O)c1ccc(C(=O)O)cc1`, the Potency result in assay [1], in assay [2], in assay [3] and in assay [5] was “inactive” throughout. For the same compound, the activity (max response) in assay [4] is 9.34%.

Turning to `Cc1cccc(-c2nn3c(c2-c2ccnc4ccc(C(N)=O)cc24)CCC3)n1`, the Potency entry in assay [1], in assay [2], in assay [3] and in assay [5] was “inactive” in each case. Further, in assay [4], the activity (max response) is 14.6%.

In the case of `CCOC(=O)CN1CCCC1=O`, the Potency entry in assay [1], in assay [2], in assay [3] and in assay [5] was “inactive” throughout. The activity (max response) in assay [4] is 4.08%.

Turning to `CC1(C)S[C@@H]2[C@H](NC(=O)[C@H](N)c3ccccc3)C(=O)N2[C@H]1C(=O)O`, the Potency entry in assay [1], in assay [2], in assay [3] and in assay [5] was “inactive” each time. Besides, the activity (max response) in assay [4] was 9.26%.

On to `CN1CCN(C(=O)C2CCCCC2)CC1`, for which the Potency entry in assay [1], in assay [2], in assay [3] and in assay [5] was “inactive” each time. The activity (max response) in assay [4] was 7.59%.

On to `COc1cc(/C=C/C(N)=O)cc(OC)c1OC`, for which the Potency result in assay [1], in assay [2], in assay [3] and in assay [5] was “inactive” each time. Moreover, in assay [4], the activity (max response) is 17.9%.

Regarding `NC(N)=NCCC[C@H](N)C(=O)O`, in assay [1], the activity change, negative = inhibition is 2.52% [at 4.83 µM]. The viability (% of control) in assay [2] was 90.4% [at 4.97 µM]. Moreover, in assay [3], the viability, % of control is 98.3% [at 4.97 µM]. Further, the activity (max response) in assay [4] was -3.82%. Moreover, the activity change, negative = viability loss in assay [5] is -23.9% [at 3.81 µM].

For the compound `C[C@H]1O[C@@H](n2cc(F)c(=O)[nH]c2=O)[C@H](O)[C@@H]1O`, the Potency entry in assay [1] and in assay [5] was “inactive” throughout. For the same compound, the Potency in assay [2] is 3.76 µM (active) and 2.35 µM (active); in assay [3], 2.11 µM (active) and 1.05 µM (active). For the same compound, in assay [4], the activity (max response) is -3.76% and -5.78%.
